SMN2 splice enh = enhancers of SMN2 splice variant expression; Potency, µM (highest dose often 46.1 µM), most hits filed as activators; HEK293 SMN2-luciferase splicing reporter, luminescence, 30-36 h; 210,000 tested, 2.8% active; AID 1458; also: nearly all actives have a fitted effect of over 55% in size
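qHTS luciferase splicing reporter: luminescence rises when SMN2 exon 7 is included in transfected HEK293 cells. Compound exposure lasted 30-36 h at 37C, with 4.5 mM final sodium butyrate as control, followed by a ONE-Glo read.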
FLuc modulator = firefly luciferase modulation, counter-screen for miR-21 project; 360,000 tested, 6.9% active; P08659; AID 588342; purified FLuc, Km substrates, luminescence inhibition; Potency, µM (top dose mostly 57.5 µM), actives largely listed as inhibitors; also: nearly all actives have a fitted effect of over 55% in size
Target sequence (P08659 whole entry, looked up): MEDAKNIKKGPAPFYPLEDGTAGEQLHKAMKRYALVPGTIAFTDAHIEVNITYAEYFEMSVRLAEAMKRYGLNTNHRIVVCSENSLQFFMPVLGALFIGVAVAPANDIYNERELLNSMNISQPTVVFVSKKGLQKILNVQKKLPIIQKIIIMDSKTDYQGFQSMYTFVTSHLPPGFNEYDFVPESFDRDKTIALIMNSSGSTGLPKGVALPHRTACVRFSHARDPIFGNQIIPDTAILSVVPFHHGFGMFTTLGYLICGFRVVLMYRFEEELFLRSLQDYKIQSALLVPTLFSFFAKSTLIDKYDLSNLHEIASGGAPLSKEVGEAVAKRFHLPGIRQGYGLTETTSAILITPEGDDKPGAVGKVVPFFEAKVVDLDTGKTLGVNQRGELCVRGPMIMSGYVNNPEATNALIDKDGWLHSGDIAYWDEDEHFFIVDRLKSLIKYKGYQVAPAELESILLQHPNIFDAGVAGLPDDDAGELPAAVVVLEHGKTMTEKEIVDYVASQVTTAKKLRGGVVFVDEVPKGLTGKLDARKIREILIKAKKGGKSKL
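Purified P. pyralis luciferase, 10 nM final, with Km-level 10 uM D-luciferin and 10 uM ATP in 50 mM Tris acetate pH 7.5, 10 mM Mg acetate, 0.01% Tween-20, 0.05% BSA; 6-point qHTS titration about 60 µM downward; luminescence read.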
Luc counter = Kinase-Glo luciferase inhibition (counter-screen); 200,000 tested, 0.28% active; Potency, µM (highest dose often 38.3 µM), usual class: inhibitors; Q27757; Kinase-Glo luciferase, ATP luminescence, 8 min; AID 1379; also: nearly all actives have a fitted effect of over 60% in size
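Inhibition of Kinase-Glo luciferase light generation was assessed at 10 uM ATP in pH 7.2 imidazole buffer, with luminescence measured after eight minutes at ambient temperature.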
ELG1 genotoxic = inducers of genotoxicity in HEK293T ELG1-luciferase cells. HEK293T ELG1-luciferase reporter, luminescence, 16 h. Potency, µM (highest dose often 46 µM), usual class: activators. 330,000 tested, 1.3% active. AID 504466; also: nearly all actives have a fitted effect of over 60% in size
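HEK293T cells expressing luciferase-tagged ELG1 were exposed to compound or DMSO vehicle for 16 hr at 37 °C and 5% CO2. Luciferase activity was then measured with ONE-Glo after 30 min at room temperature.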
NPC1 promoter act = activators of NPC1 promoter; Huh7 NPC1 promoter luciferase reporter, 24 h; Potency, µM (doses to about 9.22 µM), most hits filed as activators; 320,000 tested, 2.4% active; AID 485313; also: nearly all actives have a fitted effect of over 60% in size
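Huh7 cells stably carrying NPC1 promoter–luciferase, plated in Opti-MEM with 10% FBS for 2 h, were exposed to compound in DMSO for 24 h at 37 °C; luciferase reagent was added for 10 min and luminescence read.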
Rab9 prom act = Rab9 promoter activation. Huh7 Rab9 promoter-luciferase reporter, luminescence, 24 h. Potency, µM (doses to about 9.22 µM), most hits filed as activators. 320,000 tested, 2.8% active. AID 485297; also: nearly all actives have a fitted effect of over 60% in size
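Using Huh7 cells stably transfected with Rab9 promoter–luciferase, compounds were incubated 24 h at 37 °C, 5% CO2; luciferase luminescence was read 10 min after reagent addition.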
Large screens that a line does not name were inactive. Shown are actives, neighbours in structure and some others; about 7.5% of the full set was active somewhere. Calls follow the shape of the dose curve; as a rule, active = well fitted curve in the direction sought with a large enough effect; inconclusive = small, poorly fitted or top-dose-only effect, or another doubt; inactive = no such curve, though single readings can be large; an effect the other way counts as inactive or inconclusive.

CN(C)S(=O)(=O)c1ccc(C(=O)Nc2ccccc2F)cc1	none
CC1CC(C)CN(c2ncnc3c2cnn3-c2ccc(Cl)cc2)C1 (stereo not drawn)	FLuc modulator 2.13µM, ELG1 genotoxic inconclusive, NPC1 promoter act 2µM, Rab9 prom act 0.708µM
O=C(COC(=O)C1CCCCC1)Nc1ccccc1OC(F)F	FLuc modulator 24µM
O=C(Nc1ccccc1)c1ccc(Cc2nc3ccccc3[nH]2)cc1	none (no result: SMN2 splice enh, FLuc modulator, ELG1 genotoxic, NPC1 promoter act, Rab9 prom act)
COc1ccccc1NC(=O)c1cc2cc(Br)ccc2cc1O	FLuc modulator 16.9µM (no result: SMN2 splice enh, Luc counter)
Cc1ccc([N+](=O)[O-])cc1NC(=O)c1ccc(C(C)(C)C)cc1	FLuc modulator inconclusive
O=c1oc(CCO)cc2ccc(C#Cc3ccsc3)cc12	FLuc modulator inconclusive, ELG1 genotoxic inconclusive, NPC1 promoter act inconclusive, Rab9 prom act 3.98µM (no result: SMN2 splice enh, Luc counter)
Nc1nnc(SCC(=O)Nc2cccc(S(=O)(=O)N3CCCCC3)c2)s1	none (no result: SMN2 splice enh, Luc counter)
CCOC(=O)c1c(NC(=O)COC(=O)Cc2n[nH]c(=O)c3ccccc23)sc(C(=O)NC)c1C	none (no result: SMN2 splice enh, FLuc modulator, Luc counter, NPC1 promoter act, Rab9 prom act)
CN(CC(=O)Nc1cccc(F)c1)C(=O)CC1CC2CCC1C2 (stereo not drawn)	none (no result: SMN2 splice enh, Luc counter)
N/C(=N\OC(=O)c1cccs1)c1cccc(Br)c1	FLuc modulator 1.1µM, Luc counter inconclusive, ELG1 genotoxic inconclusive
COc1ccc(Nc2nc(N)nc(CSC(=S)N3CCOCC3)n2)cc1	SMN2 splice enh inconclusive, FLuc modulator inconclusive, ELG1 genotoxic inconclusive, NPC1 promoter act inconclusive, Rab9 prom act inconclusive
COc1ccc(S(=O)(=O)c2c(Nc3cccc(C)c3C)sc(C(=O)c3ccccc3)c2N)cc1	none (no result: Luc counter, ELG1 genotoxic, NPC1 promoter act, Rab9 prom act)
c1ccc(-c2nc(-c3cccnc3)cs2)cc1	FLuc modulator 12µM, ELG1 genotoxic inconclusive, NPC1 promoter act inconclusive, Rab9 prom act inconclusive (no result: SMN2 splice enh, Luc counter)
CN1C(=O)C(CCC(=O)O)NC1=S (stereo not drawn)	none (no result: SMN2 splice enh, Luc counter)
Cc1ccc(C(=O)Nc2ccc3c(c2)nc2n3CCSC2)cc1	FLuc modulator 2.7µM, ELG1 genotoxic inconclusive, NPC1 promoter act 0.71µM, Rab9 prom act 0.56µM (no result: SMN2 splice enh)
COc1ccc(-c2noc(-c3ccoc3C)n2)cc1OC	none (no result: SMN2 splice enh)
COc1ccccc1N1CCN(/N=C\c2ccccc2)CC1	FLuc modulator 15µM, ELG1 genotoxic inconclusive, NPC1 promoter act inconclusive, Rab9 prom act inconclusive (no result: SMN2 splice enh, Luc counter)
Fc1cccc(CN2CCN(c3nc4nonc4nc3NC3CC3)CC2)c1	none (no result: SMN2 splice enh)
Cc1ccc(-c2nc3ccccn3c2C=O)cc1	FLuc modulator 21.3µM, ELG1 genotoxic inconclusive, NPC1 promoter act inconclusive, Rab9 prom act 3.55µM (no result: SMN2 splice enh)
CCSc1nn2c(=O)c3ccccc3nc2s1	SMN2 splice enh 14.1µM, FLuc modulator 19µM, Luc counter inconclusive, ELG1 genotoxic 5.01µM, NPC1 promoter act 3.55µM, Rab9 prom act 2.51µM
COc1ccc(C(=O)c2oc3nc(C)cc(C)c3c2N)cc1	FLuc modulator 12µM
CCOC(=O)C(CC)Sc1c(CC)cnc2c1c(=O)n(C)c(=O)n2C (stereo not drawn)	none (no result: SMN2 splice enh, Luc counter, ELG1 genotoxic, NPC1 promoter act, Rab9 prom act)
NC(=O)c1ccc(-c2ncc(-c3ccccc3)o2)cc1	SMN2 splice enh 0.5µM, FLuc modulator 2.1µM, ELG1 genotoxic 0.18µM, NPC1 promoter act 0.28µM, Rab9 prom act inconclusive
Cc1c(CC(C)(C)C(=O)O)n(Cc2ccc(Cl)cc2)c2ccc(F)cc12	none (no result: SMN2 splice enh, FLuc modulator, ELG1 genotoxic, NPC1 promoter act, Rab9 prom act)
COc1ccc(NC(=O)COc2ccc(/C=N/O)cc2OC)cc1	FLuc modulator 21µM, ELG1 genotoxic inconclusive, NPC1 promoter act inconclusive, Rab9 prom act inconclusive (no result: SMN2 splice enh)
CC[C@H]1C(c2cccc(Cl)c2)=NN(c2ccccc2)[C@@H]1CO	none (no result: SMN2 splice enh, FLuc modulator, ELG1 genotoxic, NPC1 promoter act, Rab9 prom act)
COc1ccc(/C=N/NC(=O)CNC(=O)c2ccc3c(c2)OCCO3)c(C(=O)O)c1OC	FLuc modulator 24µM (no result: SMN2 splice enh, Luc counter)
CN(C)/C=C/C(=O)c1ccc2noc(-c3ccc(F)cc3)c2c1	FLuc modulator inconclusive (no result: SMN2 splice enh, Luc counter)
CN(C)c1cccc(C(=O)N/N=C/c2ccccc2F)c1	SMN2 splice enh 1.4µM, FLuc modulator 0.6µM, ELG1 genotoxic 1µM, NPC1 promoter act 0.71µM, Rab9 prom act 0.35µM
CCc1ccc2nc3n[nH]c(N)c3cc2c1	SMN2 splice enh inconclusive, FLuc modulator 4.78µM, ELG1 genotoxic 13µM, NPC1 promoter act inconclusive, Rab9 prom act 2.82µM
Cc1cc(Cl)ccc1OCC(=O)NNC(=O)c1cnccn1	FLuc modulator 17µM
CCOc1ccc(/C=C/C(=O)NC2CCCCC2)cc1	FLuc modulator inconclusive (no result: SMN2 splice enh, Luc counter)
O=C(C[N+]12CN3CN(CN(C3)C1)C2)c1ccc(-c2ccccc2)cc1	none (no result: FLuc modulator, ELG1 genotoxic, NPC1 promoter act, Rab9 prom act)

Bioassay records deposited in PubChem by National Center for Advancing Translational Sciences (NCATS).
